Compound activity: PubChem BioAssay, Broad Institute
Sampled rows, rich in hits. Any-hit rate of the full collection: about 3%.
Wnt act: Wnt/beta-catenin pathway activation | Wnt/beta-catenin reporter cell assay, activator, plate reader | AID 743398 | activation, % at 9.35 µM | 300,000 tested, 1.2% active; in the data active = activation above about 30%, passing the limit was not always enough; inconclusive = no clear call, values can overlap the other calls;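 also: 0% = neutral control wells and 100% = positive control wells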
esBAF inh: inhibitors of esBAF chromatin remodeling in mouse ES cells | Bmi1-luciferase knock-in reporter, 24 h; 100% = twice the neutral-well signal | reporter increase, % at 12.5 µM | 350,000 tested, 2% active | AID 602393; in the data active = activation above about 40%; inconclusive = no clear call, values can overlap the other calls;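 also: 0% = median of the plate's neutral control wells and 100% = double that signal; a rise in the Bmi1 reporter signal indicates esBAF inhibition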
Vif inh: blocks HIV Vif function | HEK293T cells, Vif self-association by quenched fluorescence, imaging, 24 h | inhibition, % at 7.49 µM | AID 602346 | 340,000 tested, 0.35% active; in the data active = inhibition above about 50%, passing the limit was not always enough; inconclusive = no clear call, values can overlap the other calls; inactive = below about 31%
PfHsp90 yeast 2: growth inhibition of yeast expressing Plasmodium Hsp90; S. cerevisiae expressing PfHsp90, BacTiter-Glo ATP, 48 h; yeast lacking PDR1 and PDR3 efflux regulators; inhibition, % at 9.4 µM; 310,000 tested, 0.32% active;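 active = every replicate shows inhibition above about 80%, whatever the replicate mean, limit read from the data; inconclusive = mean inhibition reaches the set limit but some replicate falls short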;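 also: 0% = DMSO neutral controls and 100% = 20 µM radicicol positive controls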
Glyco luc inh: N-linked glycosylation inhibition; D54 ERlucT glycosylation luciferase reporter, 24 h; percent of 100 nM tunicamycin response; reporter increase, % at 12.5 µM; 360,000 tested, 0.23% active;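 active = mean luciferase reporter signal, scaled so untreated is 0 and the glycosylation-blocking control 100, at or above a set limit in every replicate; inconclusive = mean reaches the limit but not every replicate does; inactive = mean below the limit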;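 also: luciferase carries N-glycosylation sites so blocking glycosylation raises the light; 0% = median of neutral control wells and 100% = median of 100 nM tunicamycin wells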
MITF TRPM1 HTS: activators of MITF-driven TRPM1 promoter activity in SK-MEL-5 cells; SK-MEL-5 TRPM1-promoter luciferase, 24 h; % of positive control, neutral wells = 0; activation, % at 12.5 µM; 300,000 tested, 0.75% active;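 active = mean activation of at least 80% with every replicate also reaching 80%; inconclusive = mean reaches 80% but some replicate falls short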;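 also: 0% = neutral control wells and 100% = parthenolide positive control wells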
An asterisk follows results filed as active; ? = inconclusive; nt = no result given; + = active, no number.

SMILES | Wnt act | esBAF inh | Vif inh | PfHsp90 yeast 2 | Glyco luc inh | MITF TRPM1 HTS
Fc1ccc(-c2cc3nc(-c4ccccc4)cc(N4CCN(CCN5CCOCC5)CC4)n3n2)cc1 | nt | -3 | 3 | -3 | -5 | 3
COc1ccc(NC(=O)COc2ccccc2)c(OC)c1 | -3 | 51* | -16 | -20 | 0 | 63
Cc1cc(/C=C\c2ccc3cc(N(C)C)ccc3[n+]2C)c(C)n1-c1ccccc1 | nt | -89 | nt | 108* | -3 | -100
COc1cc(-c2cc[n+](C)cc2)ccc1O | 3 | -5 | 2 | -37 | 0 | 20
CC12CC3OC3CC1CCC1C2CCC2(C)C1CCC21OCCO1 (stereo unspecified) | -6 | 0 | -4 | 20 | -1 | -4
COc1ccc2c(c1)[C@H]1[C@H](CO2)[C@H](c2ccccc2)[C@]2(C)C(=O)Nc3ccc(Br)cc3C(=O)N12 | 2 | -2 | -1 | + | 41* | -31
COc1cccc(-c2cc(C(=O)N3CCc4ccccc4C3)no2)c1 | nt | 0 | 2 | -8 | 2 | 1
COc1ccc2cc(C(=O)N3CCN(C)CC3)[nH]c2c1 | 17 | 23 | 1 | -7 | 1 | 44
O=C(COC(=O)c1cccc(-n2cnnn2)c1)c1ccccc1 | 1 | -2 | 2 | -6 | -1 | 11
O=C1S/C(=C\c2ccc(N3CCOCC3)o2)C(=O)N1Cc1c(F)cccc1Cl | -1 | -6 | 8 | 97* | 3 | -5
CCOC(=O)C(CC)/C(C)=N\NC(=O)c1ccccc1O (stereo unspecified) | -3 | nt | nt | 1 | 0 | -12
CC(=O)Nc1nc(COc2ccc3ccccc3c2)cs1 | 55* | 31 | -3 | -48 | -1 | 65
C[C@H](CO)N1C[C@H](C)[C@@H](CN(C)C(=O)Nc2ccc(F)cc2)Oc2ccc(NC(=O)Nc3ccc(F)cc3)cc2C1=O | nt | -1 | nt | nt | nt | nt
COc1ccc(CCn2cnc3c([nH]c4ccccc43)c2=O)cc1 | 4 | nt | 4 | -13 | -1 | -1
Cc1ccc(S(=O)(=O)Nc2ccc3c(c2)C(=O)N([C@H](C)CO)C[C@H](C)[C@@H](CN(C)C(=O)Nc2cccc4ccccc24)OCCCC[C@@H](C)O3)cc1 | nt | 7 | nt | nt | nt | nt
COc1ccc(/C=N\NC(=O)c2ccccc2Br)cc1COc1ccc(F)cc1 | -3 | -2 | -6 | 5 | 1 | 17
COc1cc(/C=C/C(=O)OCC(=O)NCCc2ccccc2)cc(OC)c1OC | 41* | nt | 0 | 1 | 2 | 2
CN(c1ccc(O)cc1)S(=O)(=O)c1ccc2ccccc2c1 | 0 | 58* | -3 | -9 | -2 | 33
O=C1CCCC/C1=C\Nc1ccc(Cl)cn1 | nt | 44* | nt | 15 | 2 | 69
O=C(O)c1ccc(N=Nc2c(O)[nH]c3cc(Cl)ccc23)cc1 | 53* | nt | -1 | -8 | -5 | 64
COc1ccc2nc(NC(=O)c3cc(S(=O)(=O)N4CCOCC4)ccc3C)sc2c1 | nt | 21 | -9 | 38 | -4 | 3
O=C(O)c1ccc(/C=C(\c2nc3ccccc3[nH]2)c2nc3ccccc3s2)cc1 | 42* | nt | 6 | -21 | 2 | -7
O=C(Nc1ccccn1)Nc1cccs1 | nt | 55* | 1 | -26 | 3 | 56
O=C(COc1ccccc1)NCCSc1ccccc1 | 18 | 52* | -1 | nt | -2 | nt
COc1ccc(NC(=O)CN(C)C(=O)c2ccc3c(c2)CC(c2ccccc2)OC3=O)cc1 (stereo unspecified) | -1 | 6 | nt | nt | 1 | nt
SMILES | Wnt act | esBAF inh | Vif inh | PfHsp90 yeast 2 | Glyco luc inh | MITF TRPM1 HTS
CCc1c(C)nc(SCC(N)=O)c(C#N)c1C | nt | 0 | -8 | -6 | -1 | 18
CC(C)c1ccc(NC(=O)N2CCOCC2)cc1 | 3 | 45* | -4 | -3 | -1 | nt
Cc1cccc(Oc2coc3cc(O)ccc3c2=O)c1 | 9 | 59* | -11 | 0 | 2 | nt
COc1ccc(-c2cn3nc(C)c(C)nc3n2)cc1OC | ? | 47* | 0 | -14 | 3 | ?
CCOc1ccc2nc(NCCNC(=S)NCCCN(C)C)c(C#N)cc2c1 | 1 | nt | 7 | 12 | 0 | 22
O=C(CSc1nc2ccccc2[nH]1)c1ccccc1F | ? | 52* | -9 | -17 | -4 | 56
COc1ncccc1-c1nnn(-c2ccc(C)cc2)n1 | 39* | ? | -3 | -9 | -6 | 57
Fc1ccc(N2CCN(c3ncnc4c3nnn4Cc3ccccc3Cl)CC2)cc1 | nt | nt | nt | 10 | -1 | -7
COc1ccc(N(C(=O)c2ccncc2)S(=O)(=O)c2ccc(Cl)cc2)cc1 | nt | 8 | 5 | 97* | -3 | 3
Cc1ccc(S(=O)(=O)NCCC(=O)OC(C)C(=O)NC2CC2)cc1 (stereo unspecified) | 1 | -5 | -3 | -27 | -1 | -1
O=C(N/N=C/c1ccc(-c2cccc([N+](=O)[O-])c2)o1)c1cccs1 | 14 | nt | 0 | -11 | 1 | -10
CC1=NN(C(N)=S)C(=O)C1N=Nc1ccc(Cl)cc1Cl (stereo unspecified) | 12 | 79* | 1 | -22 | 2 | nt
Cn1c(SCC(=O)c2ccccc2)nnc1-c1cccs1 | ? | 68* | 2 | 2 | -2 | 60
COc1cccc(CNC(=O)C2CCN(S(=O)(=O)c3ccccc3)CC2)c1 | nt | -4 | -20 | nt | -2 | nt
COc1ccc(-c2coc3cc(O)ccc3c2=O)cc1 | 47* | 15 | 57* | -13 | -6 | 76
CCN(CC)c1ccc(-c2nc3cnccc3n2C)cc1 | nt | 40 | -1 | 14 | -2 | 85*
COc1ccc(-c2cc(-c3ccc(OC)cc3)nc(-c3ccc4c(c3)NC(=O)CO4)c2)cc1 | -2 | -1 | -3 | -9 | 4 | 8
CCOC(=O)C1CCN(S(=O)(=O)c2ccc3[nH]c(=O)oc3c2)CC1 | -5 | -7 | 17 | -1 | 1 | -5
CN1C(=O)C2C=CC1C1C(=O)N(c3ccccc3)C(=O)C21 (stereo unspecified) | nt | 57* | -4 | -25 | -6 | 89*
Cc1cc(-c2nc3ccccc3s2)ccc1N | -2 | nt | 4 | 0 | -16 | nt
O=C(Nc1ccc(F)cc1)N[C@@H]1C=C[C@@H](CC(=O)N2CCOCC2)O[C@@H]1CO | nt | -2 | nt | nt | nt | nt
Cc1[nH]n(-c2ccc([N+](=O)[O-])cc2)c(=O)c1/C=N/N1CCOCC1 | 15 | 10 | 0 | 50 | 1 | 24
O=c1nc2sc3ccccc3n2c(=O)n1-c1ccc(Cl)cc1 | 13 | 46* | 2 | -5 | -1 | 114*
O=C(COc1ccc(Cl)cc1Cl)Nc1ccc(C(=O)Nc2ccccc2C(=O)O)cc1 | 2 | 1 | -7 | 22 | 3 | 16
COc1ccc(-c2cc3nc[nH]c(=O)c3s2)cc1 | 34* | 7 | 20 | -2 | -6 | 27
O=C(Nc1ccccc1F)N1[C@H](CO)[C@@H]2c3ccccc3NC[C@@H]21 | nt | 63* | nt | nt | nt | nt
COC(=O)Nc1ccc(S(=O)(=O)N2CCC(C(=O)NCc3ccc4c(c3)OCO4)CC2)cc1 | -1 | 1 | 11 | -7 | -1 | -13
Cc1ccc(NC(=O)C2C(=O)N(CCO)C3(C)CC2c2ccccc2O3)cc1 (stereo unspecified) | nt | 35 | -12 | 7 | -6 | 36
